MEP2-GFP yeast – alters MEP2-GFP fluorescence in TOR pathway yeast screen | S. cerevisiae MEP2-GFP strain, flow cytometry GFP, 3 h; 100% = DMSO control level | GFP response vs DMSO, % at 10 µM | 330,000 compounds, 0.51% hits;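 active = GFP response versus DMSO above a set limit, roughly screen mean plus 3 SD, cut at about 180% in these data; inconclusive = fewer than 70 cells counted for a yeast strain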;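 note: median GFP fluorescence of the barcode-gated MEP2-GFP cells per well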
CIT2-GFP yeast – yeast TOR pathway CIT2-GFP modulation; S. cerevisiae CIT2-GFP strain, flow cytometry, 3 h; 100 means same as DMSO wells; GFP response vs DMSO, % at 10 µM; 320,000 compounds, 0.065% hits; AID 2029;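 active = GFP response relative to DMSO above a set limit, near the screen mean plus 3 SD, cut at about 150% in these data; inconclusive = Fewer than 70 cells measured for a yeast strain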;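 note: ratio of well median GFP fluorescence to mean of DMSO wells on the plate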
AGP1-GFP MLPCN – yeast TOR pathway AGP1-GFP modulation. S. cerevisiae AGP1-GFP multiplex flow cytometry, 3 h; GFP as percent of DMSO wells. AID 2066. 320,000 compounds, 0.02% hits. GFP response vs DMSO, % at 10 µM;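 active = GFP response relative to DMSO above a set limit, near screen average plus 3 SD, cut at about 150% in these data; inconclusive = fewer than 70 cells counted for the yeast strain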;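 note: median GFP channel fluorescence of the gated AGP1 strain per well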
LAP4 TOR yeast – yeast TOR pathway LAP4-GFP modulation. S. cerevisiae LAP4-GFP multiplex, flow cytometry GFP, 3 h; median GFP as percent of DMSO wells. GFP response vs DMSO, % at 10 µM. 320,000 compounds, 0.34% hits;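 active = GFP response vs DMSO above a set limit, about the screen mean plus 3 SD, cut at about 150% in these data; inconclusive = under 70 cell events counted for the yeast strain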
RPL19A TOR yeast – modulators of TOR pathway RPL19A-GFP in S. cerevisiae; S. cerevisiae RPL19A-GFP strain, flow cytometry, 3 h; hits give low values; percent response vs DMSO, % at 10 µM; 330,000 compounds, 0.3% hits; AID 2025;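 active = percent response vs DMSO below 50%; inconclusive = fewer than 70 events counted for the yeast strain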;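 note: median channel GFP fluorescence of the barcoded RPL19A-GFP strain; ratio of sample median GFP to plate DMSO average so 100% = DMSO; lower means less RPL19A-GFP as with rapamycin TOR inhibition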
* = called active by the depositor; ? = inconclusive; . = not tested or not shown; [ ] = another dose, or the depositor's remark. Shown are actives, neighbours in structure and some others; about 0.92% of the full set was active somewhere.

SMILES	MEP2-GFP yeast	CIT2-GFP yeast	AGP1-GFP MLPCN	LAP4 TOR yeast	RPL19A TOR yeast
Cc1ccc(/C=C2\SC(=S)N(CCC(=O)NNC(=O)c3cccc(O)c3)C2=O)cc1	151	?	14	79	21*[may fluoresce violet]
Cc1ccccc1N1CC(C(=O)Nc2ccc(S(=O)(=O)N3CCCCC3)cc2)CC1=O (stereo not given)	279*[may fluoresce violet]	?	?	80	61
COc1cccc(/C=C2\C(=O)C(=O)c3ccccc32)c1	102	99	103	125	97
CSc1cccc(NC(=S)Nc2ccc(F)cc2)c1	576*[may fluoresce violet]	.	.	.	56
COc1ccc(NC(=O)Nc2ccc(F)cc2F)c(C)c1	105	93	104	108	96
Cc1cccc(N2CC(C(=O)Nc3ccc(S(=O)(=O)N4CCCCC4)cc3)CC2=O)c1C (stereo not given)	105	104	103	103	105
CCc1cc(C(=O)O)c(NC(=O)C(c2ccccc2)c2ccccc2)s1	218*[may fluoresce violet]	?	.	96	59
Cc1ccc(SCC(=O)NNC(=O)CCS(=O)(=O)c2ccccc2)cc1	114	124	107	91	104
O=C(Nc1ccccc1)O/N=C/c1ccncc1	116	109	110	110	105
Cc1cc(C)c(S(=O)(=O)N2CCN(C(=O)C3COc4ccccc4O3)CC2)c(C)c1 (stereo not given)	95	104	97	103	100
C=CCNC(=S)Nc1ccc2cn[nH]c2c1	110	105	104	111	105
CCc1cc(=O)oc2cc(OC(C)C(=O)NCC3CCC(C(=O)O)CC3)c(Cl)cc12 (stereo not given)	102	99	105	108	102
CCN(CC(=O)Nc1c(F)cccc1F)C(=O)C1CC1C (stereo not given)	96	97	101	104	99
COc1ccc(N(C)S(=O)(=O)c2ccc3c(c2)CCN3C(=O)C2CC2)c(OC)c1	105	95	92	87	94
COC(=O)c1ccc(S(=O)(=O)N2CCOCC2)o1	112	159*[may fluoresce green]	115	105	93
Cc1ccccc1CNc1nnnn1C	84	?	?	105	50*[may fluoresce violet]
CSc1ncc(Cl)c(C(=O)NCc2cccnc2)n1	114	104	101	99	111
O=S(=O)(c1ccc(N2CCOCC2)nc1)N(Cc1ccccn1)Cc1ccccn1	395*[may fluoresce violet]	?	22	79	97
CCCn1c(C)cc(C(=O)COC(=O)c2ccc[nH]c2=O)c1C	91	74	110	115	88
O=C(/C=C/c1ccccc1)NC(=S)NNC(=O)c1ccco1	105	110	96	126	93
O=C(CN1C(=O)CCC1=O)Nc1cccc(NC(=O)CN2C(=O)CCC2=O)c1	102	108	104	96	104
CC1CCN(CCCOc2ccc(Br)cc2Cl)CC1	72	?	?	118	28*[may fluoresce violet]
CCOC(=O)N1CCN(C(=O)CCc2nc3sc4c(c3c(=O)[nH]2)CCCC4)CC1	?	?	?	?	34*[may fluoresce violet]
COc1ccc(NC(=O)CSc2nc3ccccc3c3nc4ccccc4n23)cc1	124	?	?	61	24*[may fluoresce violet]
O=C(CCCOc1ccccc1)NNC(=O)c1ccncc1	97	104	105	95	100
SMILES	MEP2-GFP yeast	CIT2-GFP yeast	AGP1-GFP MLPCN	LAP4 TOR yeast	RPL19A TOR yeast
CC(=O)N1CCc2cc(S(=O)(=O)CCC(=O)NCCc3ccccc3)ccc21	121	?	?	79	28*[may fluoresce violet]
CCC(=O)NC(=S)NNC(=O)c1ccc(OC)cc1	103	104	114	105	99
CCOc1ccc(N2CC(C(=O)Nc3ccccc3N3CCOCC3)CC2=O)cc1 (stereo not given)	260*[may fluoresce violet]	?	24	88	38*[may fluoresce violet]
COc1ccc(Nc2cc(C(=O)NCCCN3CCN(C)CC3)c3ccccc3n2)cc1	244*[may fluoresce violet]	?	21	96	47*[may fluoresce violet]
Cc1cc(C)nc(/N=C(\NC(=O)C(C)(C)C)Nc2ccc(F)cc2)n1	470*[may fluoresce violet]	?	?	67	48*[may fluoresce violet]
CC(OC(=O)c1cc(=O)[nH]c2ccccc12)C(=O)NC1CCCC1 (stereo not given)	102	95	95	97	94
CC(Oc1ccc(Cl)cc1Cl)C(=O)NC1=NN(c2ccccc2)C(=O)C1 (stereo not given)	102	87	86	157*	75
CCOC(=O)c1sc(N=NC2=C(O)CC(C)(C)CC2=O)c(C(=O)OCC)c1C	78	87	91	94	94
O=Nc1ccc(O)c2ncccc12	105	103	105	114	94
O=C(Nc1ccc(F)cc1F)C1CCCN1S(=O)(=O)c1ccc(-c2ccc(=O)[nH]n2)s1 (stereo not given)	253*[may fluoresce violet]	?	?	48	42*[may fluoresce violet]
O=C(NCC(c1ccco1)N1CCc2ccccc21)c1cccc([N+](=O)[O-])c1 (stereo not given)	96	105	102	100	96
CC(=O)N/N=C/c1cc(C(C)C)cc(/C=N/NC(C)=O)c1O	195*[may fluoresce violet]	?	49	181*[may fluoresce violet]	113
Nc1ccc(-c2c3ccc(=O)cc-3oc3cc(O)ccc23)cc1C(=O)O	124	142	113	157*	101
CCC(NC(C)C)C(O)c1ccc(O)c2[nH]c(=O)ccc12 (stereo not given)	186*[may fluoresce violet]	?	?	104	42*[may fluoresce violet]
COc1ccc(OC)c(CNC(=O)C2CCC(=O)N2C(C)C)c1 (stereo not given)	109	107	99	100	106
Nc1ncnc2c1ncn2[C@@H]1O[C@H](CN2CCCS2(=O)=O)[C@@H](O)[C@H]1O	85	93	94	89	92
CC(C)CNc1nc(N)c([N+](=O)[O-])c(NC2CCCCC2)n1	101	107	109	103	102
COc1ccc(OC)c(S(=O)(=O)N2CCC(C(=O)NC3CCCC3)CC2)c1	219*[may fluoresce red and violet]	?	?	96	?
c1ccc(C2CC(c3cccs3)=NN2c2ccccc2)cc1 (stereo not given)	?	?	?	?	38*[may fluoresce violet]
Cc1onc(-c2ccccc2Cl)c1C(=O)N1CCC(Cc2ccccc2)CC1	240*[may fluoresce violet]	?	?	51	27*[may fluoresce violet]
COc1ccc(CN2C(=O)c3cccnc3C2=O)cc1S(=O)(=O)N1CCOc2ccc(Cl)cc21	111	91	99	102	98
C[C@@]12C(=O)Nc3cc(Cl)ccc3C(=O)N1[C@H]1c3ccccc3OC[C@@H]1[C@@H]2c1ccccc1	90	97	88	121	102
O=S1(=O)C=C(Sc2nnc(-c3ccccc3)o2)c2ccccc21	166	?	28	258*[may fluoresce violet]	74
Nc1ncncc1-c1ccc2ccccc2c1	99	94	100	87	101
C[C@]12CC[C@H]3C(=CCc4cc(O)ccc43)[C@@H]1CCC2=O	105	78	88	157*	103

Source: PubChem
